Of roughly 7,900 targets only a part is listed; those with a hit were picked by preference. About 0.6% of all pairs of compound and target were hits. A number with no mark means an inactive call.
How the values were obtained:
Assay in all cases: log2 fold change, soluble protein after heating vs DMSO (PISA); higher = thermal stabilisation; K562 cells, 10 uM, 30 min; active = over 0.2 and 3.5 SD of the protein, either way, in both replicates (recomputed)
[1] = compound: CS(=O)(=O)c1ccc(-c2cnc(N)c(C(=O)Nc3ccccc3)n2)cc1
Procedure, shortened: (§1)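 For each measurement, 10 μM compound was applied for 30 min to K562 cells at 2×10^6 cells/mL. Aliquots were heated for 3 min across 48°C-58°C, pooled, and extracted in PBS with 0.5% NP-40 at 4°C; the supernatant after 21,000xg for 90 min was soluble protein. This was quantified by TMTpro 16plex LC-MS/MS with channel sums equalised, and thermal stability was reported relative to control samples from duplicates, on a log2 fold-change scale.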

[2] = compound: C[C@@H](Oc1cc(-c2cnn(C3CCNCC3)c2)cnc1N)c1c(Cl)ccc(F)c1Cl [crizotinib]
Procedure, shortened: as §1

[3] = compound: C[C@@H]1COCCN1C2=NC(=NC(=C2)C3(CC3)S(=O)(=O)C)C4=C5C=CNC5=CC=C4
Procedure, shortened: as §1

[4] = compound: C[C@H](C1=CC=C(C=C1)C(=O)NC2=C3C=CNC3=NC=C2)N
Procedure, shortened: as §1

[5] = compound: C[C@H](Nc1ncnc2nc[nH]c12)c1cc2cccc(Cl)c2c(=O)n1-c1ccccc1 [duvelisib]
Procedure, shortened: as §1

[6] = compound: Cc1cc(Nc2cc(CN3CCOCC3)c3nc(C)c(Cc4ccc(Cl)cc4F)n3n2)n[nH]1 [gandotinib]
Procedure, shortened: as §1

[7] = compound: Cc1cc(Nc2cc(N3CCN(C)CC3)nc(Sc3ccc(NC(=O)C4CC4)cc3)n2)n[nH]1 [tozasertib]
Procedure, shortened: as §1

[8] = compound: Cc1cc(SCc2sc(-c3ccc(C(F)(F)F)cc3)nc2C)ccc1OCC(=O)O
Procedure, shortened: as §1

[9] = compound: Cc1ccc(-n2nc(C(C)(C)C)cc2NC(=O)Nc2ccc(OCCN3CCOCC3)c3ccccc23)cc1 [doramapimod]
Procedure, shortened: as §1

[10] = compound: Cc1ccc(C(=O)N(CCCN)[C@@H](c2nc3cc(Cl)ccc3c(=O)n2Cc2ccccc2)C(C)C)cc1 [ispinesib]
Procedure, shortened: as §1

Sequence of UniProt Q15257 (Q15257 whole entry, looked up): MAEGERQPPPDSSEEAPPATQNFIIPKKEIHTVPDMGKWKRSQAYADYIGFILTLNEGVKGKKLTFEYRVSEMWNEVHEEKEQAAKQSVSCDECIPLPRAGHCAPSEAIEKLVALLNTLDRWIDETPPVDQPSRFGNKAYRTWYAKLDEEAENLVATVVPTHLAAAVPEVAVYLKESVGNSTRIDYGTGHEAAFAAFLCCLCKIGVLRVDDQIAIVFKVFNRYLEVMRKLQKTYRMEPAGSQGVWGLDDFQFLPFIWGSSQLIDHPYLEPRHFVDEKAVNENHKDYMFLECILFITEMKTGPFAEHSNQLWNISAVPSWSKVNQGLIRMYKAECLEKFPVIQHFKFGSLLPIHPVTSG
Sequence of UniProt Q8TAP8 (Q8TAP8 whole entry, looked up): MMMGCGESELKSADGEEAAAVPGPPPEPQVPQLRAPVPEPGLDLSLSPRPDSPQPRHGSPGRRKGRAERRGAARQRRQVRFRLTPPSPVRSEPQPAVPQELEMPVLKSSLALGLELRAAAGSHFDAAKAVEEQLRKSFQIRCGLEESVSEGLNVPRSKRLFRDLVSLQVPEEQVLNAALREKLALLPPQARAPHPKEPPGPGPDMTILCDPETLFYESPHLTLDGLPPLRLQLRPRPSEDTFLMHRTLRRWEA
Sequence of UniProt Q8N8N7 (Q8N8N7 whole entry, looked up): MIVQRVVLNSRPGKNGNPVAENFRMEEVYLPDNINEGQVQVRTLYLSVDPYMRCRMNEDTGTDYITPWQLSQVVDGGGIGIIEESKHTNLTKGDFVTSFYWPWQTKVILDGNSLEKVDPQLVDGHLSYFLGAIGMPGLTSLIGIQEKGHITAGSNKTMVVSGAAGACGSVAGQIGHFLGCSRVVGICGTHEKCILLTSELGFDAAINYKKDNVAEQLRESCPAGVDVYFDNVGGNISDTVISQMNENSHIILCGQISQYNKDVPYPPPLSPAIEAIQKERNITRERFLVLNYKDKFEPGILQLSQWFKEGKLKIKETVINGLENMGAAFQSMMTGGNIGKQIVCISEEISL
Sequence of UniProt P19174 (P19174 whole entry, looked up): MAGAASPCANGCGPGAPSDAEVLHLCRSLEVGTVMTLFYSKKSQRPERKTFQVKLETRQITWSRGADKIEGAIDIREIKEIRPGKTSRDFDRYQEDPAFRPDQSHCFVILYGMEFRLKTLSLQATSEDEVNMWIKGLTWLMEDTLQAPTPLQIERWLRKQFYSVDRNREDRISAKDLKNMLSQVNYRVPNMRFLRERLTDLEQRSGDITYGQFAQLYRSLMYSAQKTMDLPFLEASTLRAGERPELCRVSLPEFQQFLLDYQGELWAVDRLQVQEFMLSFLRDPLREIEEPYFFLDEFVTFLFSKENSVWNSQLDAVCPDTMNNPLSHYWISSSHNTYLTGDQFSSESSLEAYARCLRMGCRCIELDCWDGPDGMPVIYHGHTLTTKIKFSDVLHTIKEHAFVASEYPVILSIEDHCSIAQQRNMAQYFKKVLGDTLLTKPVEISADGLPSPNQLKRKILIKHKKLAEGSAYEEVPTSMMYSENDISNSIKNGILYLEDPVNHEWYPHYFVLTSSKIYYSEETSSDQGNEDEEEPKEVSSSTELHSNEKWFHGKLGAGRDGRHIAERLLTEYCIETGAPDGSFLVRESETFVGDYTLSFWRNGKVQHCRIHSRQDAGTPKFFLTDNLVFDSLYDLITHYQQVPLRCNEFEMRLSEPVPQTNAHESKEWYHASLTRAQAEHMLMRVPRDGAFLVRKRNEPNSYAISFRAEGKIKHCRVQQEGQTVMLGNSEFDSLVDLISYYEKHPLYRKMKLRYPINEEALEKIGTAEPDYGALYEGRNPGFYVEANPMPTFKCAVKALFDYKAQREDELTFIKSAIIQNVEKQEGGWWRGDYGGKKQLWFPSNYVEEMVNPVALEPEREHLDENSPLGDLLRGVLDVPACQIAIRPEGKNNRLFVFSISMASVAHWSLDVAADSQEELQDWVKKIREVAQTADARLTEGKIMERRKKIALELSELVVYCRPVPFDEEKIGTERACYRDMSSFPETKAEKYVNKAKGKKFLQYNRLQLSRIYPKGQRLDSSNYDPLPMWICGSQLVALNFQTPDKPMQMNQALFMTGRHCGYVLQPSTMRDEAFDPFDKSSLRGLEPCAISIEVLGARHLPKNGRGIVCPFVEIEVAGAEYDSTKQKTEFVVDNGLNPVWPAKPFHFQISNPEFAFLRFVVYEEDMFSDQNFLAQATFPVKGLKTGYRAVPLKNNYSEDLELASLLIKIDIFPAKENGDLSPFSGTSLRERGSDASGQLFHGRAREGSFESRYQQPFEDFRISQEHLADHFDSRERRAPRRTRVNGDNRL
Sequence of UniProt Q8NAV1 (Q8NAV1 whole entry, looked up): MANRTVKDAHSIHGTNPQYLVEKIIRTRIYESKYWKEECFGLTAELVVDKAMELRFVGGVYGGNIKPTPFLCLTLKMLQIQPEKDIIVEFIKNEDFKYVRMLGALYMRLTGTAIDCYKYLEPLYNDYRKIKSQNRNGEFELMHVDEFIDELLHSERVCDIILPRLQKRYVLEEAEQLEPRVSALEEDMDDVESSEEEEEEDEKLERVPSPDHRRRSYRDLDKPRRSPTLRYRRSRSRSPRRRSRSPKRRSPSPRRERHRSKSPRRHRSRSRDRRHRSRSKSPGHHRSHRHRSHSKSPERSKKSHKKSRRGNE
Sequence of UniProt P05771 (P05771 whole entry, looked up): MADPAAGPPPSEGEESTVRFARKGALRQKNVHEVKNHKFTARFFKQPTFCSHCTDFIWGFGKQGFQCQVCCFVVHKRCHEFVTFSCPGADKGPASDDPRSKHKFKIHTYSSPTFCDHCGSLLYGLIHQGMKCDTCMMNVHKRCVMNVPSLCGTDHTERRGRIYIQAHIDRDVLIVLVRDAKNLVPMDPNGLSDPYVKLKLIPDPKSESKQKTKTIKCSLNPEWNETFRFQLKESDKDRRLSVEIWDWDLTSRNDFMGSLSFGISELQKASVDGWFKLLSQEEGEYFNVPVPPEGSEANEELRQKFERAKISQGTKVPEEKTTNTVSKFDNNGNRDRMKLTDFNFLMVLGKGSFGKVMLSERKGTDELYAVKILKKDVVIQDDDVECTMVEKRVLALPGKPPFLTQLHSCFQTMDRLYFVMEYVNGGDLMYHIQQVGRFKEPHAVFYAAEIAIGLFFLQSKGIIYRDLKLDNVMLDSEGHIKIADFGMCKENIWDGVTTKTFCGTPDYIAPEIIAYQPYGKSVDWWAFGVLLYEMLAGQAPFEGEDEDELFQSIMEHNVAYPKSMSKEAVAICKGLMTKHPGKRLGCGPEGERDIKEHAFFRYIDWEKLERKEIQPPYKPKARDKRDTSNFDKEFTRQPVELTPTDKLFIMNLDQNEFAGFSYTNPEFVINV
Sequence of UniProt Q93096 (Q93096 whole entry, looked up): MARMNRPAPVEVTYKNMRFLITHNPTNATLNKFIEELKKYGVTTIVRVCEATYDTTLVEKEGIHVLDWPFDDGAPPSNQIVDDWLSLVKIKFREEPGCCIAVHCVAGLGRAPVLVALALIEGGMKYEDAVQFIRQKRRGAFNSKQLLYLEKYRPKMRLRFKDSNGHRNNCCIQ
Sequence of UniProt Q15004 (Q15004 whole entry, looked up): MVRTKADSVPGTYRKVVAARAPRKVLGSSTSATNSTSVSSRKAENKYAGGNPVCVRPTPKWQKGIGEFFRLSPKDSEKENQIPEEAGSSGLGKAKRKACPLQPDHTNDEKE
Sequence of UniProt Q9UNM6 (Q9UNM6 whole entry, looked up): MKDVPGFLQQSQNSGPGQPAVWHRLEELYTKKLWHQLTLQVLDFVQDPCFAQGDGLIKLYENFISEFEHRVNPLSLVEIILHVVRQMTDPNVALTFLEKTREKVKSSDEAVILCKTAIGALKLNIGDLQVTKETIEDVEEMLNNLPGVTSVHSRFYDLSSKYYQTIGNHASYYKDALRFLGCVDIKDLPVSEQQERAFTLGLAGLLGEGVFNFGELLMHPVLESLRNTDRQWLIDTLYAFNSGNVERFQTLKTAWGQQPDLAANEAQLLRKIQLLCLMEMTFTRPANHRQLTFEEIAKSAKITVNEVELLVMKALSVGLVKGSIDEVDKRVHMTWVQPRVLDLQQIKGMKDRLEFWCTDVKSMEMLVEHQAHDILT
Sequence of UniProt P51665 (P51665 whole entry, looked up): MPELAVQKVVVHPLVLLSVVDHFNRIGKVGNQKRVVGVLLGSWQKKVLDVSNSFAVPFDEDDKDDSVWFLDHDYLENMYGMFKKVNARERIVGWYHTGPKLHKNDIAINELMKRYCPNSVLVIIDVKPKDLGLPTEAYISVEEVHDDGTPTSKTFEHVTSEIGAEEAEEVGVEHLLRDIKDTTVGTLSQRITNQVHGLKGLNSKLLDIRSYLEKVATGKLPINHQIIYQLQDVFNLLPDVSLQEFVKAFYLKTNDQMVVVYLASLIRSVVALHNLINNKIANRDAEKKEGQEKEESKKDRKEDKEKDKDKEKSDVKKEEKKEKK
Sequence of UniProt Q9Y244 (Q9Y244 whole entry, looked up): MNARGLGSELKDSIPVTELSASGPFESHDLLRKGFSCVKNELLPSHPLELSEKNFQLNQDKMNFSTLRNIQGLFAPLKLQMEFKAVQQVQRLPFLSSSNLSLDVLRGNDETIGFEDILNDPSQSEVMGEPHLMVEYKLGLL
Sequence of UniProt Q8WUK0 (Q8WUK0 whole entry, looked up): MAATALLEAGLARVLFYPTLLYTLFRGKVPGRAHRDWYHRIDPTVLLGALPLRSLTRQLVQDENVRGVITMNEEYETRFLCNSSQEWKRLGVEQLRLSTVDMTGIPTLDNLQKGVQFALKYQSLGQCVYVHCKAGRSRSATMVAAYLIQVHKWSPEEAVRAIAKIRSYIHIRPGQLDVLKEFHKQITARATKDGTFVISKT
Sequence of UniProt Q92871 (Q92871 whole entry, looked up): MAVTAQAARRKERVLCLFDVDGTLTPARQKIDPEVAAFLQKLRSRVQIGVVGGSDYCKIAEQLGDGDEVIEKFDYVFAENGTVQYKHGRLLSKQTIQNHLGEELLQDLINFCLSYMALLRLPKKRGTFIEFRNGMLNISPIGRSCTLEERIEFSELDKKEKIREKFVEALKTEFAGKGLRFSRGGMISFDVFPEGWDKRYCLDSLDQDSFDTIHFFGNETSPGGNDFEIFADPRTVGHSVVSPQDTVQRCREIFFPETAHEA

| Target | log2 fold change [1] | log2 fold change [2] | log2 fold change [3] | log2 fold change [4] | log2 fold change [5] | log2 fold change [6] | log2 fold change [7] | log2 fold change [8] | log2 fold change [9] | log2 fold change [10] |
| --- | --- | --- | --- | --- | --- | --- | --- | --- | --- | --- |
| PTP4A1 (UniProt Q93096) | 0.04 | 0.036 | -0.006 | -0.094 | -0.013 | -0.116 | 0.018 | -0.039 | -0.037 | 0.039 |
| PEA15 isoform 2 (UniProt Q15121) | 0.012 | 0.136 | 0.141 | -0.048 | 0.074 | -0.073 | 0.103 | 0.048 | 0.003 | 0.034 |
| PSMD7 (UniProt P51665) | 0.077 | -0.001 | -0.053 | 0.072 | -0.073 | 0.078 | 0.003 | -0.003 | 0.069 | 0.018 |
| PTPMT1 (UniProt Q8WUK0) | 0.086 | -0.546 (active) | 0.039 | -0.026 | 0.118 | -0.125 | -0.001 | 0.109 | -0.036 | -0.429 (active) |
| PRKCD (UniProt Q05655) | 0.05 | -0.008 | 0.053 | -0.215 | 0.009 | -0.056 | -0.006 | 0.007 | 0.005 | -0.007 |
| PMPCA (UniProt Q10713) | 0.006 | -0.014 | 0.033 | -0.07 | 0.055 | -0.076 | -0.022 | -0.011 | 0.028 | -0.043 |
| PRKCQ (UniProt Q04759) | 0.021 | -0.238 | 0.037 | -0.374 (active) | 0.022 | -0.165 | -0.033 | 0.023 | 0.038 | -0.106 |
| PRUNE1 (UniProt Q86TP1) | -0.011 | -0.064 | -0.002 | -0.026 | -0.047 | -0.071 | 0.097 | 0.056 | 0.008 | -0.018 |
| PJA2 (UniProt O43164) | 0.032 | -0.042 | -0.126 | 0.091 | -0.021 | 0.097 | -0.018 | -0.118 | 0.033 | -0.098 |
| PRPF38A (UniProt Q8NAV1) | -0.029 | 0.018 | 0.017 | 0.009 | 0.037 | -0.042 | -0.071 | 0.017 | 0.006 | -0.024 |
| PLCG1 isoform 2 (UniProt P19174) | 0.016 | -0.412 (active) | -0.09 | 0.16 | -0.037 | 0.107 | 0.016 | 0.161 | 0.001 | -0.178 |
| PRKCB isoform 2 (UniProt P05771) | 0.019 | -0.039 | 0.039 | -0.063 | 0.035 | -0.079 | 0.018 | 0.032 | -0.01 | -0.017 |
| POMP (UniProt Q9Y244) | -0.086 | -0.059 | -0.023 | -0.076 | 0.055 | 0.027 | 0.001 | -0.245 | -0.143 | 0.108 |
| PCLAF (UniProt Q15004) | -0.175 | 0.027 | -0.19 | 0.052 | -0.022 | -0.07 | -0.03 | -0.097 | 0.022 | 0.079 |
| PRIM1 (UniProt P49642) | 0.051 | -0.066 | 0.039 | 0.086 | -0.011 | -0.131 | 0.001 | 0.102 | 0.007 | -0.082 |
| PPIL1 (UniProt Q9Y3C6) | -0.029 | 0.038 | 0.018 | 0.012 | 0 | 0.045 | -0.01 | 0.014 | 0.031 | -0.089 |
| PTPA (UniProt Q15257) | -0.001 | 0.028 | 0.074 | -0.117 | 0.052 | -0.037 | 0.024 | 0.013 | -0.001 | 0.091 |
| PPP1R35 (UniProt Q8TAP8) | -0.025 | -0.036 | 0.179 | -0.037 | -0.071 | 0.044 | 0.007 | 0.025 | 0.024 | -0.058 |
| PPID (UniProt Q08752) | 0.055 | -0.102 | 0.046 | 0.071 | -0.024 | -0.145 | 0.043 | 0.088 | 0.007 | -0.08 |
| PSMC1 (UniProt P62191) | 0.011 | 0.023 | -0.072 | 0.073 | -0.047 | 0.06 | 0.039 | 0.01 | 0.033 | -0.036 |
| PSMD13 (UniProt Q9UNM6) | 0.048 | 0.008 | -0.012 | 0.092 | -0.028 | -0.016 | 0.062 | 0.052 | 0.026 | -0.008 |
| PMM1 (UniProt Q92871) | 0.051 | 0.008 | 0.032 | 0.019 | 0.07 | -0.075 | -0.114 | -0.011 | 0.027 | 0.026 |
| PRG4 (UniProt Q92954) | 0.08 | -0.19 | -0.014 | 0.023 | -0.145 | 0.098 | 0.167 | 0.004 | -0.229 | -0.114 |
| PHKA2 (UniProt P46019) | -0.247 | -0.076 | 0.051 | -0.108 | 0.022 | -0.083 | -0.052 | 0.071 | 0.053 | -0.013 |
| PURA (UniProt Q00577) | -0.064 | 0.03 | -0.44 | 0.287 | -0.165 | 0.334 | 0.069 | -0.012 | 0.063 | -0.143 |
| POLA1 (UniProt P09884) | 0.01 | -0.041 | 0.065 | -0.048 | 0.046 | -0.069 | 0.083 | 0.09 | -0.029 | -0.036 |
| POLR3K (UniProt Q9Y2Y1) | -0.026 | 0.015 | 0.035 | -0.027 | 0.067 | 0.066 | -0.011 | -0.059 | 0.038 | -0.075 |
| PLD3 (UniProt Q8IV08) | -0.034 | -0.158 | 0.005 | -0.03 | -0.012 | 0.006 | -0.009 | -0.023 | 0.001 | -0.132 |
| PRKACA (UniProt P17612) | 0.009 | -0.088 | 0.046 | 0.043 | -0.02 | -0.105 | -0.014 | 0.112 | 0.019 | 0.053 |
| PTGR2 (UniProt Q8N8N7) | 0.097 | -0.075 | 0.045 | 0.112 | 0.049 | 0.192 | 0 | -0.185 | 0.223 | 0.013 |

Source: the supplement of paper PMC10849652
